Rows were chosen to be rich in hits. Some 9.2% of all compounds tested hit in one or more screens of this group.
ELG1 DNA repair – ELG1-dependent DNA repair inhibition; HEK293T ELG1-luciferase reporter, luminescence, 16 h; DNA damage induced by 5-fluorouridine; Potency, µM (doses to about 46.1 µM), without a hit: top-dose activity change, negative = inhibition, hits mostly inhibitors; 330,000 compounds, 2.3% hits; note: % is set by controls: 0 for no effect and ±100 for the full control effect; nearly all actives have a fitted effect of over 55% in size
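HEK293T cells expressing luciferase-tagged ELG1 (2,000/well) received 5-Fluorouridine plus compound or DMSO for 16 hr at 37 °C. Luciferase was read by ONE-Glo luminescence after 30 min at room temperature.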
Rab9 prom act – activators of Rab9 promoter; 320,000 compounds, 2.8% hits; AID 485297; Huh7 Rab9 promoter-luciferase reporter, luminescence, 24 h; Potency, µM (highest dose often 9.22 µM), for inactives: at the top dose activation, negative = inhibition, most hits filed as activators; note: % of control where 0% means no effect; nearly all actives have a fitted effect of over 60% in size
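Huh7 cells stably carrying Rab9 promoter–luciferase reporter, plated 1500 cells/well, compound added after 2 h and incubated 24 h at 37 °C; luciferase luminescence then read after 10 min with detection reagent.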
ELG1 genotox – induces genotoxicity in HEK293T cells with luciferase-tagged ELG1; HEK293T ELG1-luciferase reporter, luminescence, 16 h; 330,000 compounds, 1.3% hits; Potency, µM (doses to about 46 µM), for inactives: top-dose activity change, positive = activation, usual class: activators; AID 504466; note: % of control where 0% means no effect; nearly all actives have a fitted effect of over 60% in size
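ELG1-luciferase HEK293T cells, 2,000/well; compound pinned in; 16 hr, 37 °C, 5% CO2; ONE-Glo, 30 min RT; luminescence on CCD imager.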
FLuc modulator – firefly luciferase modulation, counter-screen for miR-21 project. AID 588342. Potency, µM (highest dose often 57.5 µM), for the others: at the highest dose activity change, negative = inhibition, hits mostly inhibitors. P08659. 360,000 compounds, 6.9% hits. purified FLuc, Km substrates, luminescence inhibition;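 note: plate controls were vehicle for no effect and reference inhibitor for full effect; nearly all actives have a fitted effect of over 55% in size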
Target sequence (P08659 whole entry, looked up): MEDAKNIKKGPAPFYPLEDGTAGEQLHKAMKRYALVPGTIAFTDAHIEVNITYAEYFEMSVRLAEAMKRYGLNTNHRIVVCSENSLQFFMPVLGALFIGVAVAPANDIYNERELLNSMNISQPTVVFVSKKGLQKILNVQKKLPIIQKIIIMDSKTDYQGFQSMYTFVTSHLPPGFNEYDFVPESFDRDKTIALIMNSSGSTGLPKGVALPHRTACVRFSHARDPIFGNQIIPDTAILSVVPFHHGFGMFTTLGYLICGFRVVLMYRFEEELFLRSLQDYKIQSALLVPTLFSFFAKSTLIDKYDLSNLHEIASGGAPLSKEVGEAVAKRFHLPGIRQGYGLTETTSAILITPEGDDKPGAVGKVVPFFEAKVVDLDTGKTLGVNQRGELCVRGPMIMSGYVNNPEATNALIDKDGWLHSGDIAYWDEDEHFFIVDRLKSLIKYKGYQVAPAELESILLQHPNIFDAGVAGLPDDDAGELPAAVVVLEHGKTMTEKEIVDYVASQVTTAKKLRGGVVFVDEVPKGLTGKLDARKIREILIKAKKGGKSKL
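Purified P. pyralis luciferase (10nM final) with 10uM D-luciferin and 10uM ATP (Km levels) in 50mM Tris acetate pH 7.5, 10mM Mg acetate, 0.01% Tween-20, 0.05% BSA; qHTS 6-point titration, ~60 µM downward; luminescence read.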
SMN2 splice up – increases expression of the SMN2 splice variant. HEK293 SMN2-luciferase splicing reporter, luminescence, 30-36 h. Potency, µM (top dose mostly 46.1 µM), inactives show top-dose activity change, positive = activation, most hits filed as activators. 210,000 compounds, 2.8% hits; note: % of control where 0% means no effect; nearly all actives have a fitted effect of over 55% in size
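qHTS luciferase splicing reporter: luminescence rises when SMN2 exon 7 is included in transfected HEK293 cells. Compound exposure lasted 30-36 h at 37C, with 4.5 mM final sodium butyrate as control, followed by a ONE-Glo read.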
NPC1 promoter act – NPC1 promoter activation; Potency, µM (doses to about 9.22 µM), inactives show at the top dose activation, most hits filed as activators; Huh7 NPC1 promoter luciferase reporter, 24 h; 320,000 compounds, 2.4% hits; AID 485313; note: % of control where 0% means no effect; nearly all actives have a fitted effect of over 60% in size
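Huh7 cells stably carrying NPC1 promoter–luciferase, plated in Opti-MEM with 10% FBS for 2 h, were exposed to compound in DMSO for 24 h at 37 °C; luciferase reagent was added for 10 min and luminescence read.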
ELG1 FLuc counter – luciferase inhibition in cell-free luciferin readout for ELG1 hits; Potency, µM (highest dose often 46.1 µM), without a hit: top-dose activity change, negative = inhibition, actives largely listed as inhibitors; cell-free firefly luciferase luminescence counter-screen, ViewLux; 350 compounds, 3% hits; shares compounds with ELG1 DNA repair; AID 624247; note: % is set by controls: 0 for no effect and ±100 for the full control effect
ELG1-Luc inh – confirmation of human ELG1-dependent DNA repair inhibitors; AID 624248; 670 compounds, 68% hits; Potency, µM (top dose mostly 46.1 µM), without a hit: top-dose activity change, negative = inhibition, usual class: inhibitors; shares compounds with ELG1 DNA repair; HEK293T ELG1-luciferase levels, luminescence; cells co-treated with 5-fluorouridine; note: % is set by controls: 0 for no effect and ±100 for the full control effect; nearly all actives have a fitted effect of over 55% in size
ELG1 MMS Luc – inhibits ELG1-dependent repair under MMS stimulation in HEK293T cells; shares compounds with ELG1 DNA repair; HEK293T luciferase-tagged ELG1 level, MMS stimulated; Potency, µM (titrated, usually from 46.1 µM), without a hit: at the highest dose activity change, negative = inhibition, hits mostly inhibitors; 670 compounds, 53% hits; AID 624249; note: % is set by controls: 0 for no effect and ±100 for the full control effect; nearly all actives have a fitted effect of over 60% in size
ELG1 5-FU – confirmation of ELG1 repair inhibitors: viability with 5FU. cell viability with 5-FU, ELG1-dependent repair. Potency, µM (doses to about 46.1 µM), for the others: at the top dose activity change, negative = viability loss, usual class: cytotoxic. 670 tested, under 10 active. AID 624250. shares compounds with ELG1 DNA repair;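 note: ELG1-luc HEK293T cells cotreated with 5-fluorouridine at 10 µM final; viability measured 16 h after compound addition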
ELG1 MMS cell – confirmation of ELG1 repair inhibitors: viability with MMS | shares compounds with ELG1 DNA repair | Cell viability with MMS, ELG1-dependent DNA repair | Potency, µM (top dose mostly 46.1 µM), without a hit: at the top dose activity change, negative = viability loss, most hits filed as cytotoxic | 670 compounds, 33% hits | AID 624251;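 note: ELG1-luc HEK293T cells co-treated with 10 µM MMS; viability read 16 h after compound addition; % is set by controls: 0 for no effect and ±100 for the full control effect; nearly all actives have a fitted effect of over 60% in size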
Cell viab unstim – affects unstimulated cell viability, ELG1 hit counter-screen | cell viability counter-screen, unstimulated, luminescence | shares compounds with ELG1 DNA repair | 900 compounds, 8% hits | Potency, µM (doses to about 45.9 µM), inactives show top-dose activity change, negative = loss of viability, actives largely listed as cytotoxic;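 note: compound exposure lasted 16 hours before reading; % is set by controls: 0 for no effect and ±100 for the full control effect; nearly all actives have a fitted effect of over 55% in size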
FLuc biochem – counter-screen for ELG1 repair inhibitors: firefly luciferase inhibition; shares compounds with ELG1 DNA repair; 350 compounds, 10% hits; AID 624253; Potency, µM (series often up to 57.5 µM), for inactives: top-dose activity, negative = inhibition, hits mostly inhibitors; purified firefly luciferase, luminescence counter-screen; note: % is set by controls: 0 for no effect and ±100 for the full control effect
Starred values were filed as active, the others as inactive; ? = inconclusive; · = no result shown. Calls come from the whole dose curve; as a rule, active = well fitted curve in the direction sought with a large enough effect; inconclusive = small, poorly fitted or top-dose-only effect, or another doubt; inactive = no such curve, though single readings can be large; an effect the other way counts as inactive or inconclusive. Potency is the fitted concentration of half-maximal effect.

SMILES	ELG1 DNA repair	Rab9 prom act	ELG1 genotox	FLuc modulator	SMN2 splice up	NPC1 promoter act	ELG1-Luc inh	ELG1 MMS Luc	ELG1 5-FU	ELG1 MMS cell	Cell viab unstim	others
CCC(C)NC(=O)c1oc2ccc(S(=O)(=O)N3CCC4(CC3)OCCO4)cc2c1C (stereo not given)	-25%	-1%	-18%	0%	·	1%	16µM*	?	4%	-4%	-20%	ELG1 FLuc counter=-9%;FLuc biochem=-2%
COc1cc(NC(=S)NC(=O)c2cccs2)ccc1NC(=O)C(C)C	2%	27%	-2%	?	8%	19%	·	·	·	·	·
N#CC1=C(N)N=C(SCc2cccc3ccccc23)C(C(N)=O)C12CCCCC2 (stereo not given)	?	-5%	-2%	4%	-18%	-2%	·	·	·	·	·
CCCCc1ccc(NC(=O)C(=O)NCCN2CCN(Cc3ccc([N+](=O)[O-])cc3)CC2)cc1	3.3µM*	-32%	12%	5%	-77%	-32%	?	0.79µM*	0%	1.3µM*	-15%
CC(=O)N1c2ccc(S(=O)(=O)N3CCC(C(=O)N4CCN(c5cc(Cl)ccc5C)CC4)CC3)cc2CC1C (stereo not given)	?	-5%	-13%	-2%	·	-6%	14µM*	?	5%	-4%	?	ELG1 FLuc counter=-13%;FLuc biochem=-14%
Cc1nn(-c2ccccc2)c(N2CCCC2)c1/C=N/NC(=O)c1cc(-c2cccnc2)nc2ccccc12	4.6µM*	-10%	-9%	1%	-26%	-3%	8.9µM*	28µM*	6%	-11%	?
CCOC(=O)/C=C/[C@H]1CC(c2ccccc2)(c2ccccc2)CO1	-11%	-6%	-4%	5%	·	-3%	·	·	·	·	·
COc1ccccc1CNc1ncccc1[N+](=O)[O-]	27%	-3%	0%	-7%	·	0%	·	·	·	·	·
COc1ccc(C(=O)c2c[nH]c(C(=O)NCCCn3ccnc3)c2)cc1	6%	5%	5%	-2%	-5%	1%	·	·	·	·	·
C[C@H]1CN([C@@H](C)CO)C(=O)Cc2cc(NC(=O)CCC(F)(F)F)ccc2O[C@H]1CN(C)CC1CC1	-2%	·	3%	·	·	·	·	·	·	·	·
Cc1[nH]c2ccc(C(=O)OC(C)C(=O)NCc3ccccc3)cc2c1C (stereo not given)	?	-20%	-7%	2%	·	-16%	·	·	·	·	·
COc1cc2[nH]c(=O)n(CCCCCC(=O)N3CCN(c4ccccc4)CC3)c(=O)c2cc1OC	16µM*	-2%	-34%	4%	-10%	-4%	13µM*	16µM*	8%	?	?	ELG1 FLuc counter=?;FLuc biochem=-18%
CC(=O)N1CCc2c(sc3c2c(=O)n(-c2ccccc2)c(=O)n3CC(=O)Nc2ccccc2C)C1	·	·	·	-6%	5%	·	·	·	·	·	·
CCCCNC(=O)CCc1c(C)nc2nc(-c3cc(OC)cc(OC)c3)nn2c1C	2.3µM*	9%	1%	0%	24%	0%	?	1%	?	?	8%
O=C(CSC(=S)N1CCCC1)NCC(=O)Nc1ccccc1Br	26%	1%	0%	6%	·	2%	·	·	·	·	·
CC(OC(=O)Cn1[nH]c(=O)c2ccccc2c1=O)C(=O)Nc1ccccc1[N+](=O)[O-] (stereo not given)	15%	-1%	5%	-22%	·	3%	·	·	·	·	·
CCn1c(C)cc(C(=O)COC(=O)c2cccnc2SC)c1C	?	·	2.3µM*	·	·	·	·	·	·	·	12%
O=C(NCCc1ccccc1)c1nc2nc(-c3cccs3)cc(C(F)(F)F)n2n1	?	14%	-8%	-20%	?	12%	·	·	·	·	·
CCOc1ccc(NC(=O)CN(C)C(=O)C2CCN(c3ncnc4sc(C)c(C)c34)CC2)cc1OCC	15µM*	-3%	-19%	2%	·	1%	16µM*	25µM*	?	?	-14%	ELG1 FLuc counter=?;FLuc biochem=1%
CS(=O)(=O)N1CCCC(c2nc(-c3ccc(S(=O)(=O)NCc4ccccc4)cc3)no2)C1 (stereo not given)	3.7µM*	-18%	-12%	7%	-69%	-13%	14µM*	2µM*	-20%	2µM*	14µM*
Cc1cc(C(=O)COC(=O)c2cccnc2Cl)c(C)n1C	?	·	?	·	·	·	·	·	·	·	?	ELG1 FLuc counter=-8%;FLuc biochem=0.26µM*
O=S1(=O)[C@H]2C[C@H](CO)O[C@@]2(CO)CN1Cc1ccc(-c2cccc(Cl)c2)cc1	2.3µM*	·	3%	·	·	·	2.5µM*	-6%	?	?	?

Screening results (PubChem)
